Drawing on PubChem BioAssay (NCATS), this text covers Potency for 40 molecules.

Records with an inconclusive call do not appear. A call without a number means that no potency is given here. Active and inactive are the calls of the source. Calls come from the whole dose curve.
Potency is the fitted concentration of half-maximal effect.

The assay can be described thus: Natriuretic polypeptide receptor (hNpr1) antagonism - Pilot counterscreen GloSensor control cell line (AID 1347045). The conditions noted are these: HEK293 cGMP GloSensor cells, SNP-stimulated luminescence, 20 min; series mostly up to 38.3 µM. Here is the method: F. Fan, B. F. Binkowski, B. L. Butler, P. F. Stecha, M. K. Lewis, K. V. Wood, Novel genetically encoded biosensors using firefly luciferase. ACS Chem Biol 3, 346-351 (2008).
PROTOCOL TABLE (as described by Inglese J, Shamu CE and Guy RK. 2007)
SEQUENCE No. (e.g., 1, 2, 3, etc.); […] (e.g., Cells, Incubation, Reagent, etc.); VALUE and DESCRIPTION.
1. Cells. Seed 1500 HEK293 cGMP-sensor cells per well in 4uL into Greiner 1536-well white/solid bottom high base, TC plates.
2. Incubation. Incubate plated cells at 37C in 5% CO2, 95% RH overnight.
3. Reagent. Add 1uL per well GloSensor reagent from Promega (2% final concentration) or CO2 independent media vehicle control to respective columns of Greiner 1536-well plates.
4. Incubation. Incubate plated cells at room temperature for 2 h, protect from light.
5. Compounds. Library compounds and DMSO vehicle control added at 23nL per well, transferred by Pin Tool.
6. Incubation. Incubate plated cells for 30 min. at room temperature, protect from light.
7. Detector. GloSensor baseline pre-read luminescence measured using CCD-based camera (Viewlux).
8. Compound. Add 1uL of sodium nitroprusside (SNP) to 50 uM final concentration to stimulate soluble guanylyl cyclase (GC) or CO2 independent media as vehicle control.
9. Incubation. Incubate treated cells at room temperature for 20 min., protect from light.
10. Detector. GloSensor post-SNP luminescence measured using CCD-based camera (Viewlux).
NOTES (numbers refer to Sequence numbers above; values are from representative experiments)
1. HEK293 cells expressing GIP/pGS-40F were grown to 85-95% confluence (48-72 h) in T175 culture flasks (CO2 independent media supplemented with 10% FBS, 1% Pen/Strep antibiotics, and 1 ug/mL puromycin). Trypsinize and harvest cells from T175 culture flasks and filter through 40 um cell strainer. Cells counted with Invitrogen Countess (30,000,000 - 50,000,000 cells/flask).
2. Cells incubated for 24 h. at 37C in 95% RH incubator with metal lid having gas-exchange holes.
3. Prepare GloSensor Reagent (Promega): Reconstitute GloSensor luciferase substrate by adding 8.2mL Hepes buffer to 250mg substrate, mix well, protect from light and stored at -80C. Prepare a fresh 12% GloSensor solution in CO2 independent supplemented plating media (see above). Mix well and store at ambient temperature, protected from light. 1uL 12% GloSensor Luciferase Reagent added (2% final concentration) to respective columns of 9 x 1536-well Greiner plate with BioRaptr, 1uL CO2 independent plating media added to respective columns as vehicle control with BioRaptr.
4. Cells incubated for 2 h. at ambient temperature, protected from light with metal lid having gas-exchange holes.
5. 23nL of LOPAC128 library compounds (7 plates) or DMSO vehicle control transferred to 9 Greiner white/solid bottom high base, TC plates in 7 interplate 1:5 titrations (see Yasgar, A. et al. 2008) with Pintool. Two of the 9 plates are DMSO-only in compound field at beginning and end of compound library-treated plates.
6. Cells incubated for 30-50 min. at ambient temperature protected from light with metal lid having gas-exchange holes.
7. Read GloSensor + Antagonist/Compound baseline Luminescence on the ViewLux [Exposure, 30 s; Gain, High; Speed, Slow; Binning, 2X]
8. SNP solution prepared at 500 mM (in H2O) stock concentration. From this a working dilution was prepared at 300 uM in CO2 Independent media. 1uL of 300 uM SNP (50 uM final concentration) or CO2 Independent media vehicle control dispensed into respective columns of 9 x Greiner 1536-well white/solid bottom, tissue culture plates with BioRaptr.
9. Cells incubated for 20 min. at ambient temperature, protected from light with metal lid having gas-exchange holes.
10. Read final luminescence on the ViewLux. [Exposure, 30 s; Gain, High; Speed, Slow; Binning, 2X.]
[…]
Background: Counterscreens check selectivity or assay interference.
`CCN(c1nc(N)c(C(=O)N=C(N)N)nc1Cl)C(C)C`: the Potency result was “inactive”.

For the molecule `CN1Cc2sccc2C(c2ccc(O)c(O)c2)C1` (stereo not given), the Potency entry was “inactive”.

Take `CNc1ncnc2c1ncn2[C@H]1C[C@H](OP(=O)(O)O)[C@@H](COP(=O)(O)O)O1`: the Potency entry is “inactive”.

As to `NCCS(=O)O`, the Potency result is “inactive”.

Consider `CCOC(=O)C12CC1/C(=N/O)c1ccccc1O2` (stereo not given), for which the Potency result is “inactive”.

In the case of `C[C@H]1CC2C3CCC4=CC(=O)C=C[C@]4(C)[C@@]3(Cl)[C@@H](O)C[C@]2(C)[C@@]1(O)C(=O)CO` (stereo not given in full), the Potency entry is “inactive”.

`Nc1nc2[nH]c(=O)cnc2c(=O)[nH]1`: the Potency entry is “inactive”.

With `CN1CCC2(CCN3CCc4c(oc5ccccc45)C3C2)N(C)C1=O` (stereo not given), the Potency entry is “inactive”.

`COc1ccc(C(=O)NCc2cccnc2)cc1C(=O)NCc1cccnc1`: the Potency result was “inactive”.

With `CC(C)[C@@H]1CC[C@@H](C)C[C@@H]1P(=O)(c1ccccc1)c1ccccc1`, the Potency entry was “inactive”.

Take `CC(N)(Cc1ccc(O)cc1)C(=O)O` (stereo not given): the Potency result is “inactive”.

On to `CCCCOC(=O)NS(=O)(=O)c1sc(CC(C)C)cc1-c1ccc(Cn2c(CC)nc3c(C)cc(C)nc32)cc1`, for which the Potency result was “inactive”.

`CC(=O)/C(C)=N/O`: the Potency result was “inactive”.

`CC(=O)SC1CC2=CC(=O)CC[C@]2(C)C2CC[C@@]3(C)C(CC[C@@]34CCC(=O)O4)C12` (stereo not given in full): the Potency result is “inactive”.

In the case of `COc1ccccc1N1CCN(CCCCN2C(=O)c3ccccc3C2=O)CC1`, the Potency result is “inactive”.

Consider `N[C@@H](CCC(=O)N[C@H](CSN=O)C(=O)NCC(=O)O)C(=O)O`, for which the Potency result is “inactive”.

Turning to `O=C(O)C1=CCCNC1`, the Potency entry is “inactive”.

Turning to `CCCCC[C@H](CC(=O)NO)C(=O)N[C@H](C(=O)N1CCC[C@H]1CO)C(C)C`, the Potency entry was “inactive”.

With `NOCC(=O)O`, the Potency result is “inactive”.

On to `CCCCOc1cc(CC2CNC(=O)N2)ccc1OC` (stereo not given), for which the Potency result is “inactive”.

As to `N=C(N)SCCN`, the Potency entry was “inactive”.

As for `Cn1c(=O)c2[nH]c(C3CCCC3)nc2n(C)c1=O`, the Potency result was “inactive”.

Consider `O=C(O)c1ccccc1Nc1ccccc1`, for which the Potency entry is “inactive”.

For the molecule `CSC(N)=NCCC[C@H](N)C(=O)O`, the Potency result is “inactive”.

For the molecule `C[C@@]1(C2CCCC2)Cc2cc(OCC(=O)O)c(Cl)c(Cl)c2C1=O`, the Potency entry is “inactive”.

On to `CC(/C=C/c1cccc(Oc2ccc(F)cc2)c1)N(O)C(N)=O` (stereo not given), for which the Potency result was “inactive”.

For the molecule `CCCCCC[C@@H]([C@@H](C)O)n1cnc2c(N)ncnc21`, the Potency result is “inactive”.

For `C=CCn1c(=O)c2c(nc(-c3ccc(S(=O)(=O)O)cc3)n2C)n(C)c1=O`, the Potency result is “inactive”.

As for `Cc1ccc([N+](=O)[O-])cc1S(=O)(=O)N(C)C`, the Potency result was “inactive”.

In the case of `c1ccc(C2CN3CCSC3=N2)cc1` (stereo not given), the Potency entry was “inactive”.

Regarding `N=C(N)SCCc1cnc[nH]1`, the Potency result is “inactive”.

In the case of `N=S(=O)(O)Cc1noc2ccccc12`, the Potency result was “inactive”.

For `O=c1oc(Cl)c(Cl)c2ccccc12`, the Potency was 13.1 µM (active).

Consider `CCCCCC(O)CCCC(=O)O` (stereo not given), for which the Potency entry is “inactive”.

In the case of `OCC1NCC(O)C(O)C1O` (stereo not given), the Potency entry was “inactive”.

Turning to `CN1CCCC1CCOC(C)(c1ccccc1)c1ccc(Cl)cc1` (stereo not given), the Potency entry is “inactive”.

As for `CCCCCCCCCCCCCCC[C@H](O)[C@H](N)CO`, the Potency entry is “inactive”.

Consider `N[C@H](C(=O)O)[C@H](Cc1ccccc1)C(=O)O`, for which the Potency entry is “inactive”.

Consider `CCCCCCCCCCC/C=C\C(C)(C)/C=C\CCCC(=O)O`, for which the Potency entry was “inactive”.

`COc1ccc(CCn2nnnc2C2(c3ccc(C)cc3)CC2)cc1`: the Potency entry was “inactive”.
